Gal4-VP16 FLuc: VP16 counterscreen qHTS for inhibitors of ROR gamma transcriptional activity. Drosophila S2 Gal4-VP16 UAS-luciferase, luminescence, 20 h. AID 2546, 2010. Potency, µM (doses to about 53.6 µM), inactives show at the top dose activity, negative = inhibition, hits mostly inhibitors. 310,000 tested, 3.5% active;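 also: Gal4-VP16 expression switched on by copper sulfate through the metallothionein promoter; potency is read from the fitted curve at half-maximal effect; % is scaled to controls: 0 for no effect and ±100 for the full control effect; nearly all actives have a fitted effect of over 50% in size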
ELG1 repair inh: qHTS screen for small molecules that inhibit ELG1-dependent DNA repair in human embryonic kidney (HEK293T) cells expressing luciferase-tagged ELG1; HEK293T ELG1-luciferase reporter, luminescence, 16 h; DNA damage induced by 5-fluorouridine; Potency, µM (highest dose often 46.1 µM), inactives show at the highest dose activity change, negative = inhibition, actives largely listed as inhibitors; 330,000 tested, 2.3% active; AID 504467, 2011; also: potency is read from the fitted curve at half-maximal effect; % is scaled to controls: 0 for no effect and ±100 for the full control effect; nearly all actives have a fitted effect of over 55% in size
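In this reporter screen, reduction of luminescence relative to DMSO vehicle indicated activity. Compounds and 5-fluorouridine were added together to 2,000 cells per well, incubated for 16 hr at 37 °C, then developed with ONE-Glo.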
Giardia killer: Small Molecules that selectively kill Giardia lamblia: qHTS; activity change, % at 7.66 µM, hits read low; Giardia lamblia trophozoite viability; 340,000 tested, 0.15% active; in the data active = activity change below about -80%; inconclusive = between about -30% and that limit;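 also: parasites exposed to compound for two days anaerobically before the ATP read; % is scaled to controls: 0 for no effect and ±100 for the full control effect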
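Each well holds 100 Giardia trophozoites and compound. After two days (48 hrs) at 37 deg C in anaerobic conditions, ATP is quantified by luminescence.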
p53 reactivation: qHTS assay for re-activators of p53 using a Luc reporter; H1299 p53-A138V BP100-luciferase reporter, luminescence, 24 h; 320,000 tested, 0.063% active; Potency, µM (highest dose often 92.2 µM), inactives show at the top dose activity change, positive = activation, most hits filed as activators; AID 504706, 2011; also: potency is read from the fitted curve at half-maximal effect; % of control where 0% means no effect; nearly all actives have a fitted effect of over 45% in size
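p53-null H1299 cells stably carrying temperature-sensitive p53-A138V and a BP100-luciferase reporter were pinned with compounds (4-point, 1:5 series) and held 24 hrs at 37 deg C. Luminescence was read 10 min after detection reagent.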
BRCA1 expr up: qHTS Assay to Identify Small Molecule Activators of BRCA1 Expression; MCF7-BRCA1-FFLuc reporter, luminescence, 48 h; response scale: scaled: vehicle 0%, 10 µM genistein 100%; Potency, µM (top dose mostly 46.1 µM), inactives show top-dose activation, most hits filed as activators; 380,000 tested, 1.1% active; AID 624202, 2012; also: potency is read from the fitted curve at half-maximal effect; nearly all actives have a fitted effect of over 80% in size
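Activators of BRCA1 expression were detected as increased firefly luciferase luminescence in engineered MCF7 cells after 48 h compound incubation. Signals were scaled to genistein 10 microM as full activation.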
RORg inh: qHTS for inhibitors of ROR gamma transcriptional activity; AID 2551, 2010; Drosophila S2 Gal4-RORgamma UAS-luciferase reporter, 20 h; 310,000 tested, 5.4% active; Potency, µM (series often up to 53.6 µM), inactives show at the highest dose activity change, negative = inhibition, most hits filed as inhibitors; Nuclear receptor ROR-gamma (Mus musculus), P51450; also: potency is read from the fitted curve at half-maximal effect; % is scaled to controls: 0 for no effect and ±100 for the full control effect; nearly all actives have a fitted effect of over 60% in size
Target sequence (P51450 whole entry, looked up, the tested form may be a part): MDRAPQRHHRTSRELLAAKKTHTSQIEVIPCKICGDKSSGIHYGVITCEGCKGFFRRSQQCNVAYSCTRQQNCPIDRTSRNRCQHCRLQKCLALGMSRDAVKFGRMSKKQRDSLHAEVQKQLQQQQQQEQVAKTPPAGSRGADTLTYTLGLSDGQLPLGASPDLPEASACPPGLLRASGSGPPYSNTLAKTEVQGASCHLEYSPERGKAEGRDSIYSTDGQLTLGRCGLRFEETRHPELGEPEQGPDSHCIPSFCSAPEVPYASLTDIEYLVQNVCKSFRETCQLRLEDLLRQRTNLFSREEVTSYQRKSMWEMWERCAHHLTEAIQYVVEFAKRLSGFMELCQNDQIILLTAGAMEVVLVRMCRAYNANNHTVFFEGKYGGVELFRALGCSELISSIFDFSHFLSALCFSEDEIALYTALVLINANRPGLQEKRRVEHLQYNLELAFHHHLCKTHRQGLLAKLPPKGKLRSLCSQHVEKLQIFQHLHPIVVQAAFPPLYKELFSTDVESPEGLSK
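Stable Schneider cell line, Gal4 DNA-binding domain fused to ROR gamma, UAS-luciferase. Cmpd 1 hr RT → CuSO4 700 uM final → 20 hr RT → luciferase reagent 10 min → luminescence.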
The depositor's hits bear a star; [ ] = dose if it differs, or a comment. Compounds with a hit are over-represented: about 7.6% of the library has one in this group of screens. Unless noted, calls follow the shape of the dose curve; as a rule, active = well fitted curve in the direction sought with a large enough effect; inconclusive = small, poorly fitted or top-dose-only effect, or another doubt; inactive = no such curve, though single readings can be large; an effect the other way counts as inactive or inconclusive.

Screening CCOc1c([N+](=O)[O-])cc2c(C)c(C(=O)N3CCN(C)CC3)oc2c1OCC returned Gal4-VP16 FLuc -6%, ELG1 repair inh -2%, Giardia killer 8, p53 reactivation 0%, BRCA1 expr up -9% and RORg inh -5%.
For Fc1ccc(-c2csc(=S)[nH]2)cc1 the results were Gal4-VP16 FLuc 2%, ELG1 repair inh inconclusive, Giardia killer -12, p53 reactivation -5%, BRCA1 expr up 5% and RORg inh -43%.
Screening COc1ccccc1Oc1ccc2c(c1)C(=O)N(c1cccc(O)c1)C2=O returned Gal4-VP16 FLuc inconclusive, ELG1 repair inh inconclusive, Giardia killer -10, p53 reactivation inconclusive, BRCA1 expr up 4% and RORg inh 16%.
For Cc1ccc(Nc2nc3ccccc3c(=O)s2)cc1C the results were Gal4-VP16 FLuc 3.5µM*, ELG1 repair inh 7%, Giardia killer 2, p53 reactivation -22%, BRCA1 expr up -25% and RORg inh 2.8µM*.
For Cc1c(C(=O)N(C)C)sc2nc(-c3ccccn3)[nH]c(=O)c12 the results were Gal4-VP16 FLuc -13%, ELG1 repair inh inconclusive, Giardia killer -14, p53 reactivation 3%, BRCA1 expr up 46% and RORg inh inconclusive.
For CCOC(=O)c1oc2ccc(S(=O)(=O)n3nc(-c4ccc(OC)cc4)cc3N)cc2c1C the results were Gal4-VP16 FLuc -16%, ELG1 repair inh inconclusive, Giardia killer -9, p53 reactivation 9%, BRCA1 expr up -48% and RORg inh 29%.
For O=C(NN=C1CCCCCC1)c1ccncc1 the results were Gal4-VP16 FLuc 4%, ELG1 repair inh 2%, Giardia killer -2, p53 reactivation 17%, BRCA1 expr up -19% and RORg inh -17%.
OCCNc1cc(-n2nc(-c3ccccc3)cc2-c2ccccc2)ncn1 was read as Gal4-VP16 FLuc 0%, ELG1 repair inh 16µM*, Giardia killer 9, p53 reactivation -2%, BRCA1 expr up -3% and RORg inh 23%.
`CCOC(=O)NC(=S)Nc1cccc(C)n1` gave BRCA1 expr up -4%.
O=C1CCC(O)CCN1CCSc1ccccc1 (configuration not stated) was read as Gal4-VP16 FLuc -5%, ELG1 repair inh inconclusive, Giardia killer -10, p53 reactivation 20%, BRCA1 expr up inconclusive and RORg inh 7%.
Screening CC(C)C(=O)Nc1nc2ccc(S(C)(=O)=O)cc2s1 returned Gal4-VP16 FLuc 20%, ELG1 repair inh 19%, Giardia killer -12, p53 reactivation 26%, BRCA1 expr up 11µM* and RORg inh -3%.
For COCCn1c(CN2CCc3ccccc3C2)nc2c1c(=O)n(C)c(=O)n2C the results were Gal4-VP16 FLuc 2%, ELG1 repair inh 6.5µM*, Giardia killer 2, p53 reactivation 13%, BRCA1 expr up -22% and RORg inh 42%.
`CC(C)c1ccc(NC(=S)NC2CCCCCC2)cc1` gave Gal4-VP16 FLuc 16µM*, ELG1 repair inh inconclusive, Giardia killer 16, p53 reactivation 8%, BRCA1 expr up 40% and RORg inh 2.2µM*.
`CCOc1ccc2ncc(S(=O)(=O)c3ccccc3)c(N3CCN(c4ccc(OC)cc4)CC3)c2c1` gave Gal4-VP16 FLuc -11%, ELG1 repair inh 18µM*, Giardia killer -9, p53 reactivation -1%, BRCA1 expr up 2% and RORg inh -34%.
For O=C(N/N=C/C=C/c1ccco1)/C(=C/c1ccccc1)NC(=O)c1ccccc1 the results were Gal4-VP16 FLuc inconclusive, ELG1 repair inh 1%, Giardia killer 8, p53 reactivation -5%, BRCA1 expr up 1% and RORg inh 13µM*.
CCCn1nnnc1NC(=O)c1cc(Br)ccc1OC was read as Gal4-VP16 FLuc 5.6µM*, ELG1 repair inh -2%, Giardia killer -9, p53 reactivation 7%, BRCA1 expr up 5% and RORg inh 3.2µM*.
O=C(Nc1nnc(-c2ccco2)o1)C1CCCCC1 was read as Gal4-VP16 FLuc inconclusive, ELG1 repair inh 29%, Giardia killer 3, p53 reactivation 20%, BRCA1 expr up 2% and RORg inh inconclusive.
For COc1ccc(N2C(=NC(=O)c3ccc(Br)cc3)SC3CS(=O)(=O)CC32)cc1 (configuration not stated) the results were ELG1 repair inh 3%, Giardia killer 6, p53 reactivation 10% and BRCA1 expr up 5%.
For C=C1C(=O)O[C@@H]2[C@@H]1CC/C(C)=C\CC[C@@]1(C)O[C@H]21 the results were Gal4-VP16 FLuc 3.5µM* and RORg inh 3.2µM*.
For CC1CCCN(C(=O)c2cccc(S(=O)(=O)N3CCCc4ccccc43)c2)C1 (configuration not stated) the results were ELG1 repair inh -12%, Giardia killer 13, p53 reactivation -4% and BRCA1 expr up -30%.
For COC(=O)Cc1ccc(NC(=S)NNC(=O)c2ccccc2Br)cc1 the results were Gal4-VP16 FLuc 18µM*, ELG1 repair inh 5%, Giardia killer 1, p53 reactivation 1%, BRCA1 expr up 2% and RORg inh 1.6µM*.
`COc1cc(/C=N/NC(=O)c2cccc(S(=O)(=O)N3CCOCC3)c2)cc(OC)c1O` gave Gal4-VP16 FLuc 5%, ELG1 repair inh -3%, Giardia killer -2, p53 reactivation 1%, BRCA1 expr up 18% and RORg inh -3%.
O=C(NC(=S)Nc1ccc2oc(-c3cccnc3)nc2c1)c1cccc(Cl)c1 was read as Gal4-VP16 FLuc -13%, ELG1 repair inh -9%, Giardia killer inconclusive, p53 reactivation 0%, BRCA1 expr up 8% and RORg inh 20µM*.
`Cc1nc2ccccn2c1C(=O)NNS(=O)(=O)c1ccc(C(C)(C)C)cc1` gave Gal4-VP16 FLuc 16µM*, ELG1 repair inh inconclusive, Giardia killer -17, p53 reactivation -6%, BRCA1 expr up -41% and RORg inh 17%.
Screening COc1ccccc1-n1c(-c2cccnc2)n[nH]c1=S returned ELG1 repair inh -2%, Giardia killer 0, p53 reactivation 0%, BRCA1 expr up 4% and RORg inh 10%[0.365 µM].
Screening CCn1c(-c2cccnc2)n[nH]c1=S returned Gal4-VP16 FLuc -10%, ELG1 repair inh -8%, Giardia killer 13, p53 reactivation 2%, BRCA1 expr up -1% and RORg inh inconclusive.
Screening C[C@@H]1O[C@H](C2CCCC2)CC2=C1C(=O)OC(C)(C)O2 returned BRCA1 expr up 21%.

Bioassay records as filed in PubChem BioAssay.
